Drawing on PubChem BioAssay AID504915 (The Scripps Research Institute Molecular Screening Center, 2011), this text covers activation for 25 molecules.

Molecules are shown by their SMILES. This is one part of the list. The source made the active and inactive calls. No stated cut-off is given here; in the data, active means activation above about 17%; inactive means the rest.

5-hydroxytryptamine receptor 5A (Homo sapiens), sequence (P47898 whole entry, looked up): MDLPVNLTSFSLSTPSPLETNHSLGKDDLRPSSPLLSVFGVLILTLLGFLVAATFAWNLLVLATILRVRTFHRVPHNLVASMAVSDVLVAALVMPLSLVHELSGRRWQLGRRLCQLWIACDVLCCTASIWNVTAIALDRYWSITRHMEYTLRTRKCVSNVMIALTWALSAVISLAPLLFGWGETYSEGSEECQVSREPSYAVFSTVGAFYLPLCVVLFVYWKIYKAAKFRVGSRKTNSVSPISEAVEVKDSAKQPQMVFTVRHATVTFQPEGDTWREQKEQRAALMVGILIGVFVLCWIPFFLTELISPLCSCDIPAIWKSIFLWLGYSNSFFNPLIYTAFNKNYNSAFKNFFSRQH

This assay addresses 5-hydroxytryptamine receptor 5A (Homo sapiens) (UniProt P47898). Briefly: activation of human 5-HT5A receptor – cell-based, luminescence, confirmation (AID 504915).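 Further: 0% = cells with vehicle only and 100% = full reference agonist response.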 The settings on record: HTR5A agonist cell assay, at 9.3 µM, active compounds read high.
As to `COC(=O)c1cc(C(=O)OCC(=O)Nc2cc(C)on2)cc([N+](=O)[O-])c1`, the activation was 1.23% (inactive).

Take `CCCOc1ccc(C(=O)C(CCC(CNCC)C(=O)c2ccc(OCCC)cc2)CNCC)cc1` (stereo not given): the activation is -4.56% (inactive).

`Cc1ccc(C(=O)N/C(=C/c2ccco2)C(=O)NCCc2c[nH]c3ccccc23)cc1C`: the activation is -0.29% (inactive).

Turning to `O=C(CC1Nc2ccccc2NC1=O)Nc1ccccc1` (stereo not given), the activation was 3.07% (inactive).

Turning to `CCN(CC(=O)Nc1cccc(S(=O)(=O)N2CCCCC2)c1)Cc1ccccc1`, the activation is 1.96% (inactive).

Regarding `c1cc(-c2nn[nH]n2)ccc1CN1CCCCC1`, the activation was -1.04% (inactive).

As to `COc1ccc(C(=O)O/N=C(\N)Cc2ccc(Cl)cc2Cl)cc1OC`, the activation is 10.9% (inactive).

`CC1(C)C2CCC1(CS(=O)(=O)NCCc1c[nH]c3ccccc13)C(=O)C2` (stereo not given): the activation was 35.4% (active).

Take `Cc1ccccc1CN1CCN(CC(=O)NCc2ccccn2)C1=O`: the activation is 3.7% (inactive).

For the molecule `O=C(CC(O)(C(F)(F)F)C(F)(F)F)Nc1ccc(Cl)c(Cl)c1`, the activation was -1.59% (inactive).

Take `COc1ccc(/C=C(\C#N)c2c[nH]c3ccccc23)cc1`: the activation is 0.48% (inactive).

As for `CC(=O)COc1ccc2c(-c3ccccc3)cc(=O)oc2c1`, the activation is 4.18% (inactive).

`COc1cccc(/C=N/NC(=O)c2[nH]nc3c2CCc2ccccc2-3)c1O`: the activation is -2.75% (inactive).

For `O=C(Nc1ccc(C(=O)N2CCOCC2)cc1)Nc1cccc(C(F)(F)F)c1`, the activation was 43.1% (active).

Take `Cc1cccc2sc(N(CCCN(C)C)C(=O)CCS(=O)(=O)c3ccccc3)nc12`: the activation was 5.39% (inactive).

With `CCOC(=O)c1cnc2sccn2c1=O`, the activation was 5.5% (inactive).

As for `CCC(C)NC(=O)CCCc1ccccc1` (stereo not given), the activation was 0.89% (inactive).

As for `CC(=O)N1CCN(c2ccccc2NC(=S)NC(=O)c2cc3ccccc3o2)CC1`, the activation is 4.36% (inactive).

For the molecule `O=C(c1cccnc1)N(c1cc2sc(=O)oc2c2ccccc12)S(=O)(=O)c1ccccc1`, the activation was 2.35% (inactive).

On to `COc1c(Cl)cc(C(=O)Nc2ccc(Cl)cn2)cc1Cl`, for which the activation was 4.5% (inactive).

For `CC(C)OC(=O)c1c(NC(=O)c2ccco2)sc2c1CCCC2`, the activation was 0.39% (inactive).

As for `COc1ccccc1S(=O)(=O)NCc1ccc(C(=O)N(C)Cc2ccc(F)cc2)cc1`, the activation is -2.33% (inactive).

As for `COc1ccc(-c2ocnc2C(=O)Nc2ccc3c(c2)CCC3)cc1`, the activation is -0.96% (inactive).

As for `Cc1ccc(CCC(=O)Nc2ncc(Cc3cc(Cl)ccc3Cl)s2)o1`, the activation is 29.1% (active).

Turning to `CN1c2ccc(C=O)c3c(C=O)ccc(c23)N(C)C1(C)C`, the activation is -0.75% (inactive).
